Where a name gives a salt, the structure may show the parent alone. ± gives the standard deviation of the averaged measurements.
Columns and labels:
[1] = system: Saccharomyces cerevisiae BY4741 SeMeCo community; assay: mean cell size (pixel area) (pixels); higher = larger cells; conditions: 10 µM; 24 h; SM minimal medium
Summary of the method: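 Mean cell pixel area per well was measured in a four-plasmid fluorescent community of Saccharomyces cerevisiae BY4741, where every plasmid complements one auxotrophy and carries a fluorescent marker. Cells from an overnight preculture at OD600 = 1.0 were diluted to OD600 = 0.3 and dispensed at 70 µl into 384-well plates acoustically predosed with drug to a final 10 µM in SM medium. Incubation lasted 24 h, followed by paraformaldehyde fixation, automated confocal imaging and analysis in Harmony. Reported figures are averaged over 3 replicates. Same SeMeCo high-content imaging drug screen: Selleck FDA-approved drugs at 10 µM, 24 h in SM medium, 384-well plates, 3 replicates.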

[2] = system: Saccharomyces cerevisiae BY4741 SeMeCo community; assay: z-score of prototroph abundance vs DMSO median; higher = larger share of this subpopulation than in DMSO controls; conditions: 10 µM; 24 h; SM minimal medium; subpopulation (auxotrophy): Prototroph
Summary of the method: (§1)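 Scoring was based on each subpopulation's abundance, expressed as a z-score against the vehicle-well median. A Saccharomyces cerevisiae BY4741 community with four plasmids, each restoring one auxotrophy and encoding a distinct fluorescent protein, was pre-grown overnight to OD600 1.0, diluted to 0.3, and added at 70 µl to 384-well plates acoustically predosed with library drugs (10 µM final). It then grew 24 h in minimal SM medium before paraformaldehyde fixation and automated confocal microscopy, with single-auxotroph fluorescent strains setting thresholds and autofluorescence correction.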

[3] = system: Saccharomyces cerevisiae BY4741 SeMeCo community; assay: z-score of subpopulation abundance vs DMSO median, subpopulation auxotrophic for M; higher = larger share of this subpopulation than in DMSO controls; conditions: 10 µM; 24 h; SM minimal medium; subpopulation (auxotrophy): M
Summary of the method: as §1

[4] = system: Saccharomyces cerevisiae BY4741 SeMeCo community; assay: z-score of subpopulation abundance vs DMSO median, subpopulation auxotrophic for L; higher = larger share of this subpopulation than in DMSO controls; conditions: 10 µM; 24 h; SM minimal medium; subpopulation (auxotrophy): L
Summary of the method: as §1

[5] = system: Saccharomyces cerevisiae BY4741 SeMeCo community; assay: z-score of subpopulation abundance vs DMSO median, subpopulation auxotrophic for U; higher = larger share of this subpopulation than in DMSO controls; conditions: 10 µM; 24 h; SM minimal medium; subpopulation (auxotrophy): U
Summary of the method: as §1

[6] = system: Saccharomyces cerevisiae BY4741 SeMeCo community; assay: z-score of subpopulation abundance vs DMSO median, subpopulation auxotrophic for H; higher = larger share of this subpopulation than in DMSO controls; conditions: 10 µM; 24 h; SM minimal medium; subpopulation (auxotrophy): H
Summary of the method: as §1

[7] = system: Saccharomyces cerevisiae BY4741 SeMeCo community; assay: z-score of subpopulation abundance vs DMSO median, subpopulation auxotrophic for LU; higher = larger share of this subpopulation than in DMSO controls; conditions: 10 µM; 24 h; SM minimal medium; subpopulation (auxotrophy): LU
Summary of the method: as §1

[8] = system: Saccharomyces cerevisiae BY4741 SeMeCo community; assay: z-score of subpopulation abundance vs DMSO median, subpopulation auxotrophic for LM; higher = larger share of this subpopulation than in DMSO controls; conditions: 10 µM; 24 h; SM minimal medium; subpopulation (auxotrophy): LM
Summary of the method: as §1

[9] = system: Saccharomyces cerevisiae BY4741 SeMeCo community; assay: z-score of subpopulation abundance vs DMSO median, subpopulation auxotrophic for HM; higher = larger share of this subpopulation than in DMSO controls; conditions: 10 µM; 24 h; SM minimal medium; subpopulation (auxotrophy): HM
Summary of the method: as §1

[10] = system: Saccharomyces cerevisiae BY4741 SeMeCo community; assay: z-score of subpopulation abundance vs DMSO median, subpopulation auxotrophic for HU; higher = larger share of this subpopulation than in DMSO controls; conditions: 10 µM; 24 h; SM minimal medium; subpopulation (auxotrophy): HU
Summary of the method: as §1

[11] = system: Saccharomyces cerevisiae BY4741 SeMeCo community; assay: z-score of subpopulation abundance vs DMSO median, subpopulation auxotrophic for HL; higher = larger share of this subpopulation than in DMSO controls; conditions: 10 µM; 24 h; SM minimal medium; subpopulation (auxotrophy): HL
Summary of the method: as §1

[12] = system: Saccharomyces cerevisiae BY4741 SeMeCo community; assay: z-score of subpopulation abundance vs DMSO median, subpopulation auxotrophic for HLU; higher = larger share of this subpopulation than in DMSO controls; conditions: 10 µM; 24 h; SM minimal medium; subpopulation (auxotrophy): HLU
Summary of the method: as §1

[13] = system: Saccharomyces cerevisiae BY4741 SeMeCo community; assay: z-score of subpopulation abundance vs DMSO median, subpopulation auxotrophic for HUM; higher = larger share of this subpopulation than in DMSO controls; conditions: 10 µM; 24 h; SM minimal medium; subpopulation (auxotrophy): HUM
Summary of the method: as §1

[14] = system: Saccharomyces cerevisiae BY4741 SeMeCo community; assay: z-score of subpopulation abundance vs DMSO median, subpopulation auxotrophic for HLUM; higher = larger share of this subpopulation than in DMSO controls; conditions: 10 µM; 24 h; SM minimal medium; subpopulation (auxotrophy): HLUM
Summary of the method: as §1

[15] = system: Saccharomyces cerevisiae BY4741 SeMeCo community; assay: z-score of subpopulation abundance vs DMSO median, subpopulation auxotrophic for UM; higher = larger share of this subpopulation than in DMSO controls; conditions: 10 µM; 24 h; SM minimal medium; subpopulation (auxotrophy): UM
Summary of the method: as §1

[16] = system: Saccharomyces cerevisiae BY4741 SeMeCo community; assay: z-score of subpopulation abundance vs DMSO median, subpopulation auxotrophic for LUM; higher = larger share of this subpopulation than in DMSO controls; conditions: 10 µM; 24 h; SM minimal medium; subpopulation (auxotrophy): LUM
Summary of the method: as §1

[17] = system: Saccharomyces cerevisiae BY4741 SeMeCo community; assay: z-score of subpopulation abundance vs DMSO median, subpopulation auxotrophic for HLM; higher = larger share of this subpopulation than in DMSO controls; conditions: 10 µM; 24 h; SM minimal medium; subpopulation (auxotrophy): HLM
Summary of the method: as §1

Compound | mean cell size [1] | z-score of prototroph abundance [2] | z-score of subpopulation abundance [3] | z-score of subpopulation abundance [4] | z-score of subpopulation abundance [5] | z-score of subpopulation abundance [6] | z-score of subpopulation abundance [7] | z-score of subpopulation abundance [8] | z-score of subpopulation abundance [9] | z-score of subpopulation abundance [10] | z-score of subpopulation abundance [11] | z-score of subpopulation abundance [12] | z-score of subpopulation abundance [13] | z-score of subpopulation abundance [14] | z-score of subpopulation abundance [15] | z-score of subpopulation abundance [16] | z-score of subpopulation abundance [17]
COc1cc(O)c(C(=O)Nc2nc(C(=O)NCCN(C(C)C)C(C)C)cs2)cc1OC [Acotiamide hydrochloride] | 12.4 ± 0.15 | -0.4 | -0.47 | -0.26 | 0.89 | 0.42 | 0.52 | -0.2 | 0.26 | 0.71 | -0.16 | 0.19 | 0.54 | -0.39 |  |  | 
CCCN1CCCC[C@H]1C(=O)Nc1c(C)cccc1C [Ropivacaine HCl] | 12.6 ± 0.13 |  | 0.95 | 0.47 | 0.42 | -0.94 | 0.42 | 0.37 | -0.41 | -0.21 | -0.74 | -0.22 | -0.03 |  | 0.78 | -0.08 | 
CCC(=O)NS(=O)(=O)c1ccc(-c2c(-c3ccccc3)noc2C)cc1 [Parecoxib Sodium] | 12.39 ± 0.068 |  | 0.75 | 0.68 | 0.97 | 0.01 | 0.31 | 1 | 1.65 | 0.55 | 1.38 | 0.91 | 1.38 | 0.78 | 0.8 | 1.18 | 
Cc1c(-c2ccc(O)cc2)n(Cc2ccc(OCCN3CCCCCC3)cc2)c2ccc(O)cc12 [Bazedoxifene HCl] | 12.54 ± 0.11 |  | 0.94 | -0.9 | -0.23 |  | 0.03 | 0.49 | 1.47 | -0.01 | 1.1 | -0.15 | -0.15 | -0.25 | -0.08 | 0.03 | 
CC/C(=C(/CC)c1ccc(O)cc1)c1ccc(O)cc1 [Diethylstilbestrol] | 12.85 ± 0.035 | 1.5 | 0.52 | -0.38 | -1.17 |  | -1.48 | -0.03 | -0.17 |  | -0.25 | -1.06 | -1.46 | -1.31 | -1.59 |  | 
C[C@H](NCc1ccc(OCc2cccc(F)c2)cc1)C(N)=O [Safinamide] | 12.47 ± 0.075 | -0.89 | 0.59 | -0.58 | 1.46 | -0.07 | 0.99 | 0.37 | 0.41 | 1.16 |  | 0.72 | -0.17 | 0.95 | 0.6 | 0.42 | 
Cc1ccc(-c2cc(C(F)(F)F)nn2-c2ccc(S(N)(=O)=O)cc2)cc1 [Celecoxib] | 12.5 ± 0.15 | 0.84 | -0.11 | 0.82 | -0.79 | 0.01 | -0.19 | -0.61 | -0.54 | -0.62 |  | -0.86 | -0.8 | -0.44 | -0.75 | -0.48 | 
Oc1c(Br)cc(Br)c2cccnc12 [Broxyquinoline] |  | -16.8 | 3.22 | 0.17 | -3.11 |  | 6.62 | 5.88 |  | 16.9 | 10.5 | 27.1 | 15.8 |  | 6.77 | 12.8 | 
CO[C@H]1C[C@@H]2CC[C@@H](C)[C@@](O)(O2)C(=O)C(=O)N2CCCC[C@H]2C(=O)O[C@H]([C@H](C)C[C@@H]2CC[C@H](n3cnnn3)[C@H](OC)C2)CC(=O)[C@H](C)/C=C(\C)[C@@H](O)[C@@H](OC)C(=O)[C@H](C)C[C@H](C)/C=C/C=C/C=C/1C [Zotarolimus(ABT-578)] | 13.94 ± 0.041 | -17.5 | -0.02 |  | 3.68 | 14.4 | 3.23 | 2.28 | 23.2 | 23.5 |  | 18.8 | 22.3 | 31.4 |  | 5.72 | 18.4
N[C@@H]1CONC1=O [D-Cycloserine] | 11.8 ± 0.15 | -0.18 | -0.07 |  | -1 |  | -0.16 | 0.54 | -0.26 | -0.43 | 0.99 | 0.51 | 0.3 | 0.69 | -0.3 | 0.83 | 0.38
CC1(C)S[C@@H]2[C@H](NC(=O)[C@H](N)c3ccc(O)cc3)C(=O)N2[C@H]1C(=O)O [Amoxicillin Sodium] |  |  | 0.97 | -0.33 | -0.06 |  | -0.7 | -1.17 | -0.22 | -0.71 | -1.14 | -0.65 |  | -0.2 | -0.03 | -0.05 | 
Cc1ccccc1OCC(O)CO (configuration not stated) [Mephenesin] | 12.23 ± 0.086 | 0.89 | 0 | 0.09 | -0.22 | -0.65 | -0.42 |  | -0.48 |  | -0.53 | -0.38 |  | -0.28 | -0.82 |  | 
Oc1ccc(Cl)c2cccnc12 [Cloxiquine] | 14.28 ± 0.12 | -17.6 | 5.82 |  | -1.71 | 13.1 | 6.41 | 8.36 | 26.6 | 11.8 | 17.4 | 17.6 | 14.5 | 43.7 | 6.45 | 22.1 | 64
COCCOC(=O)C1=C(C)NC(C)=C(C(=O)OC(C)C)C1c1cccc([N+](=O)[O-])c1 (configuration not stated) [Nimodipine] | 12.31 ± 0.09 | 0.04 | -0.26 |  | 0.32 | -0.5 | -0.12 | -0.2 | -0.32 | 0.19 | -0.61 | -0.01 | -0.42 | -0.14 | 0.69 | 0.35 | -0.43
CN(C)CCN1C(=O)c2cccc3cc(N)cc(c23)C1=O [Amonafide] | 12.29 ± 0.1 | 0.47 | 0.34 | -0.4 |  | 0.02 | -0.78 | 1.08 | -0.01 | -0.59 | -0.12 | 0.2 |  | -0.08 | -0.24 | 0.44 | 
Cc1ccc(Cl)c(Nc2ccccc2C(=O)O)c1Cl [Meclofenamate Sodium] | 12.7 ± 0.19 | 1.11 | 0.25 |  | -0.1 | -0.35 | -0.57 | -0.57 | -0.47 | -0.21 | -0.49 | -0.7 | -0.63 | -0.31 | -0.07 | -0.74 | -0.85
